Data reported in PubChem BioAssay AID1851 (National Center for Advancing Translational Sciences (NCATS), 2009).
Several values for one entry are separate records, joined by “and”; a condition that tells them apart may be missing. Equal entries are not always repeated. Among all 16,000 compounds or so, about 2,600 (16%) were called active. Not shown: some 20% with an inconclusive outcome. Calls follow the shape of the dose curve; as a rule, active = well fitted curve in the direction sought with a large enough effect; inconclusive = small, poorly fitted or top-dose-only effect, or effect the other way; inactive = no such curve, though single readings can be large or run the other way. Not all results are given here. The source holds several records for some structures; these can differ, active in one and inactive in another.

biological target: Cytochrome P450 2D6 (Homo sapiens) (UniProt P10635); assay: Cytochrome panel assay with activity outcomes; conditions: recombinant CYP, pro-luciferin dealkylation, luminescence, p450-cyp2d6; series mostly up to 57.1 µM; activity, negative = inhibition: at the top concentration
% is scaled to controls: 0 for no effect and ±100 for the full control effect.

Cytochrome P450 2D6 (Homo sapiens), sequence (P10635 whole entry, looked up): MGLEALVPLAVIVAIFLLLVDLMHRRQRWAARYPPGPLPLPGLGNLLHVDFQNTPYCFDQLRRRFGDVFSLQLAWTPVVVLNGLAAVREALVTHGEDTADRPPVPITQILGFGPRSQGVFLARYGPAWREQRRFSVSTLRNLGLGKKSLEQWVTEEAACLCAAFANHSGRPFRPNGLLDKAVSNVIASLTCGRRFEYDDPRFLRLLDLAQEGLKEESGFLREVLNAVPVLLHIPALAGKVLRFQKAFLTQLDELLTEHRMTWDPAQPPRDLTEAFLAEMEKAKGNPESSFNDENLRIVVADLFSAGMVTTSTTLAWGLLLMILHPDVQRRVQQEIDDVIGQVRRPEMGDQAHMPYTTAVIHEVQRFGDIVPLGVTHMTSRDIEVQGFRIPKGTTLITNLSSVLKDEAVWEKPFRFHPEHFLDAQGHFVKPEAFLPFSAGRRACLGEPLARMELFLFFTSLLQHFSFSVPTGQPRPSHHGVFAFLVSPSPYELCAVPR

Row | Compound | AC50 | activity, negative = inhibition
1 | COc1ccc(-c2cn3c(C)c(C(=O)NCCN4CCOCC4)sc3n2)cc1 |  | 8.62% (inactive)
2 | O=C(NCc1ccccc1Cl)C1CCN(S(=O)(=O)N2CCC3(CC2)OCCO3)CC1 |  | -3.92% (inactive)
3 | CC(C)CC(=O)Nc1ccccc1-c1nnn(CC(=O)N2CCc3ccccc3C2)n1 |  | -23.8% (inactive)
4 | C[C@@](N)(C(=O)O)c1ccc(P(=O)(O)O)cc1 |  | 8.72% (inactive)
5 | CC(C)(C)NCC[C@@H](O)c1cc(C(F)(F)F)nc2c(C(F)(F)F)cccc12 | 0.316 µM (active) | 
6 | COc1ccc(CSc2nnnn2C)cc1[N+](=O)[O-] |  | -1.53% (inactive)
7 | NS(=O)(=O)c1cc(Br)c(N=Nc2ccc(O)c3ncccc23)c(Br)c1 |  | -4.11% [at 11.4 µM] (inactive)
8 | Oc1ccc2oc3c(c2c1)CCCC3 |  | -4.04% (inactive)
9 | CCCc1cc(=O)oc2cc(OCc3nn[nH]n3)ccc12 |  | -1.03% (inactive)
10 | O=C(NNC(=S)Nc1ccccc1)c1ccco1 | inactive | 
11 | O=C1C(O)=C(O)C(=O)C(O)=C1O |  | 3.02% [at 25.6 µM] (inactive)
12 | N#Cc1cccc(NC(=O)N2CC[C@@]3(CCCN(C(=O)c4ccco4)C3)C2)c1 |  | 0.875% (inactive)
13 | CCCCCC(=O)O[C@H](CC(=O)O)C[N+](C)(C)C |  | -11.7% (inactive)
14 | CCn1ccc(C(=O)NC2C(=O)N3C(C(=O)O)=C(C)CSC23)n1 (stereo unspecified) |  | 17% (inactive)
15 | CN(C)Cc1ccccc1-c1cc(N(C)C)ncn1 | 1.26 µM (active) | 
16 | Cc1ccccc1OCC(=O)Nc1sc(C(=O)Nc2cccc(C)c2C)c(C)c1C#N |  | 24.8% (inactive)
17 | CCOC(=O)Nc1ccc(C)cc1NC(=O)OCC |  | 10.5% (inactive)
18 | Cc1cc([N+](=O)[O-])ccc1NCc1ccccc1 | 15.8 µM (active) | 
19 | COCC(=O)N1CCC[C@@]2(CCN(Cc3ccc(C#N)cc3)C2)C1 |  | -8.83% (inactive)
20 | CCCCCCCCCCCCCCSCC(=O)O |  | 13.5% (inactive)
21 | CCCCN(C)CCCNC(=O)CCn1nc(-c2ccccc2)ccc1=O |  | -27% (inactive)
22 | CCCCN(C(=S)Nc1ccccc1)C1CCS(=O)(=O)C1 (stereo unspecified) |  | -11.8% (inactive)

Row | Compound | AC50 | activity, negative = inhibition
23 | CCCCNC(=O)C1CC(=O)N(CCC(C)C)C1 (stereo unspecified) |  | 0.785% (inactive)
24 | CCOC(=O)c1sc2nc3c(cc2c1N)COC(C(C)C)C3 (stereo unspecified) |  | -0.0841% (inactive)
25 | CC(C)(C)c1cc(C(=O)O)c(CN2CCCCC2)o1 |  | 25.2% (inactive)
26 | FC(F)(F)c1ccccc1-c1nc(NCc2cccnc2)c2ccccc2n1 | 15.8 µM (active) | 
27 | O=C(c1ccco1)N1CCN(C(=O)C2(S(=O)(=O)c3ccc(Cl)cc3)CC2)CC1 |  | -9.48% (inactive)
29 | O=C(Cc1ccccc1)N/N=C/C=C/c1cccc([N+](=O)[O-])c1 |  | -14.8% (inactive)
30 | Cc1cnc(CNc2ccnc(-c3ccc(N(C)C)cc3)n2)cn1 |  | -5.57% (inactive)
31 | COc1cc(NC(=O)C2CCN(S(=O)(=O)c3cccc4nonc34)CC2)cc(OC)c1 | 0.562 µM (active) | 
32 | CCOC(=O)N/N=C/c1ccc(C)o1 |  | 1.51% (inactive)
33 | COc1ccc(/C=N/OCc2nc3c4c(ncn3n2)Oc2ccc3ccccc3c2C4c2ccccc2)cc1 (stereo unspecified) |  | -1.08% (inactive)
34 | CCSc1nc2ccccc2n1C(=O)/C=C\c1ccc(OC)c(OC)c1 |  | -26.1% (inactive)
35 | CCOC(=O)C1=C(CSc2nc(-c3ccccc3)ccc2C#N)OC(N)=C(C#N)C1c1ccc(OC)cc1 (stereo unspecified) |  | -9.31% (inactive)
36 | O=C(CN1CCN(c2ccc(Cl)cc2)CC1)Nc1ccc(F)c(F)c1 | 3.55 µM (active) | 
37 | C/C(=C\C(=O)c1ccc(Br)cc1)NCc1ccc2c(c1)OCO2 | 7.94 µM (active) | 
38 | CS(=O)(=O)N1CCC2(CCN(C(=O)Nc3cccc(C#N)c3)CC2)CC1 |  | -15.7% (inactive)
39 | FC(F)(F)c1cccc(-c2nc3nc(Cl)c(Cl)nc3[nH]2)c1 |  | -1.57% [at 11.4 µM] (inactive)
40 | COc1ncc2ncc(=O)n(Cc3ccc(F)cc3)c2n1 |  | 5.3% (inactive)
41 | CC(=O)NNC(=O)CCC(=O)Nc1ccccc1 |  | -4.27% (inactive)
42 | CCCCc1nc(SCC(=O)Nc2ncccn2)n[nH]1 |  | 12.4% (inactive)
43 | O=C(Nc1ccc(C(=O)Nc2ccc(C(=O)Nc3ccc(S(=O)(=O)O)c4cc(S(=O)(=O)O)cc(S(=O)(=O)O)c34)cc2)cc1)Nc1ccc(C(=O)Nc2ccc(C(=O)Nc3ccc(S(=O)(=O)O)c4cc(S(=O)(=O)O)cc(S(=O)(=O)O)c34)cc2)cc1 |  | 6.42% (inactive)
44 | Cn1c(=O)c(-c2cc(F)cc(F)c2)nc2cnc(Oc3ccccc3)nc21 |  | -4.71% (inactive)

Row | Compound | AC50 | activity, negative = inhibition
45 | CCc1ccc(-c2cc(C(F)(F)F)n3nc(C(=O)Nc4cnn(Cc5ccccc5C)c4)cc3n2)s1 |  | 9.44% (inactive)
46 | Cc1ccc(C(=O)NCCCN2CCOCC2)cc1N1CCCC1=O |  | -4.62% (inactive)
47 | CCOC(=O)c1nnc(-c2ccccc2)nc1NCc1ccccc1 |  | -17.8% (inactive)
48 | CCCCCCCCC[n+]1cccc2c3ccccc3ccc21 | 0.0708 µM (active) | 
49 | COc1cccc(Nc2ncc3nc(C)c(=O)n(C4CC4)c3n2)c1 |  | 5.12% (inactive)
50 | CCC(C#CCN1CCCCC1)(CC)OCCC#N |  | -15.3% (inactive)
51 | O=C(O)COc1c(Cl)cc(Cl)c2cccnc12 |  | 2.9% [at 11.4 µM] (inactive)
52 | COc1ccc(-c2nnc(-c3cccnc3)o2)cc1 |  | -16.3% (inactive)
53 | CCOC(=O)N1CCN(C(=O)c2ccc3c(=O)n(-c4ccc(OC)cc4)c(=S)[nH]c3c2)CC1 |  | -7% (inactive)
54 | Cn1cc(-c2nc3cnc(Oc4ccccc4)nc3n(C3CC3)c2=O)c2ccccc21 |  | -3.06% (inactive)
55 | COc1ccc(-c2nc3cnc(OC)nc3n(CCc3ccccc3)c2=O)cc1 |  | 2.49% (inactive)
56 | COc1ccc(S(=O)(=O)N2CCCN(CCC(=O)Nc3cccc(C(F)(F)F)c3)CC2)cc1 | 8.91 µM (active) | 
57 | Cc1ccc(OCC(=O)NC2=NCCS2)cc1 |  | -3.18% (inactive)
58 | COc1ccccc1/C=N/NC(=Nc1ccc(C)cc1)c1nc2ccccc2s1 |  | 3.23% (inactive)
59 | Cc1nc2c(c(-c3ccccc3)c1C#N)C(=O)c1ccccc1-2 |  | 15.6% (inactive)
60 | Cc1ccc(N(C(=O)c2csnn2)C(C(=O)NC(C)(C)C)c2cccs2)cc1 (stereo unspecified) |  | -13.7% (inactive)
61 | CC(C)CN(CC#N)CC(C)C |  | 1.21% [at 11.4 µM] (inactive)
62 | CCSc1ccc2c(c1)N(CCCN1CCN(C)CC1)c1ccccc1S2 | 2.51 µM (active) | 
63 | CC1(C)CC(=O)C2=C(C1)Nc1cc3c(cc1C2c1ccc(F)cc1)OCO3 (stereo unspecified) | 7.08 µM (active) | 
64 | CCn1c(SCc2ccc(C)cc2)nnc1-c1nn(-c2ccccc2)ccc1=O |  | -12.7% (inactive)
65 | CCCn1nc2cc(C(=O)NCc3ccccc3OC)ccc2c1OCC |  | -22.4% (inactive)
66 | CC(=O)Nc1ccc(Nc2ncnc3c2cnn3-c2ccccc2)cc1 |  | -16.2% (inactive)

Row | Compound | AC50 | activity, negative = inhibition
67 | COc1ccccc1CC(=O)O/N=C(\N)c1cccc([N+](=O)[O-])c1 |  | -22.3% (inactive)
68 | Cc1c(N2C(=O)CS/C2=N\N=C\c2ccc(Cl)cc2)c(=O)n(-c2ccccc2)n1C |  | 21% (inactive)
69 | COc1ccccc1CN1CC2(CCN(C(=O)c3ccncc3)CC2)C1 | 0.794 µM (active) | 
70 | Cc1cnc(CNc2ncncc2-c2ccccc2C(F)(F)F)cn1 |  | -18.3% (inactive)
71 | CCC[C@@H]1O[C@@H]2C[C@@H]3[C@H]4CCC5=CC(=O)C=C[C@@]5(C)[C@H]4[C@H](O)C[C@@]3(C)[C@@]2(C(=O)CO)O1 |  | 4.49% [at 25.6 µM] (inactive)
72 | COc1ccccc1CN1CC[C@@]2(CCCN(S(C)(=O)=O)C2)C1 | 0.316 µM (active) | 
73 | COc1ccc(-c2ccc(/C=C3\C(=O)N(c4ccccc4)N=C3c3ccccc3)o2)c([N+](=O)[O-])c1 |  | -5.74% (inactive)
74 | O=C(c1cccc(F)c1)N1CCC2(CC1)CCN(C(c1ccccc1)c1ccccc1)CC2 | 3.16 µM (active) | 
75 | C=CCSc1nc(Oc2ccccc2)c2sccc2n1 |  | -26.5% (inactive)
76 | O=C(O)C1=C/C(=C(/c2ccccc2)c2cc(C(=O)O)c(O)c3ccccc23)c2ccccc2C1=O |  | 14% [at 11.4 µM] (inactive) and -3.21% [at 11.4 µM] (inactive)
77 | CCNc1ncc2nc(-c3cc(F)cc(F)c3)c(=O)n(-c3ccccc3)c2n1 | 0.1 µM (active) | 
78 | CCCCCc1nc2c(C#N)c(-c3ccc(Cl)cc3)ccn2n1 |  | -15.8% (inactive)
79 | CCCCN1C(=O)C(NC(=O)C2CC2)(C(F)(F)F)C2=C1CC(C)(C)CC2=O (stereo unspecified) |  | 8.85% (inactive)
80 | O=S(=O)(O)c1ccc2c(N=Nc3cccc4ccccc34)c(O)c(S(=O)(=O)O)cc2c1 |  | 5.03% [at 11.4 µM] (inactive)
81 | Cc1cccc(OCC(=O)N/N=C\C=C\c2ccc3c(c2)OCO3)c1C |  | -10.2% (inactive)
82 | O=C(O)CCCC[C@H]1CCSS1 |  | 2.47% (inactive)
83 | COc1ccc(NC(=O)COC(=O)Cn2c(C)nc3ccccc32)cc1OC |  | 16.2% (inactive)
84 | O=C(c1cc(C(F)(F)F)cc(C(F)(F)F)c1)N1CCC2(CC1)CCN(c1ncccn1)CC2 |  | -13.1% (inactive)
85 | CCc1cc(C(=O)NNC(=S)NCC2CCCO2)cs1 (stereo unspecified) |  | -2.56% (inactive)
86 | O=C(c1cnccn1)N1CCC2(CC1)CN(c1ccccn1)C2 |  | -17.3% (inactive)
87 | CSc1nsc(SC)c1NC(=O)OCC1CCCO1 (stereo unspecified) |  | -5.43% (inactive)
88 | CCC1CCCCN1CCn1c(=S)[nH]c2cc(OC)c(OC)cc2c1=O (stereo unspecified) | 0.178 µM (active) | 

Row | Compound | AC50 | activity, negative = inhibition
89 | O=C1C(Cc2ccccc2)C(c2ccccc2)N1c1ccccc1 (stereo unspecified) |  | -24.3% (inactive)
90 | Cc1nc2cnc(N3CCN(C)CC3)nc2n(CCc2ccccc2)c1=O | 2.51 µM (active) | 
91 | CS(=O)(=O)Nc1cccc(-c2nc(N3CCNCC3)c3ccccc3n2)c1 | 10 µM (active) | 
92 | Oc1cc2c(cc1O)CN(C(=S)NCCc1ccc(Cl)cc1)CCC2 | 12.6 µM (active) | 
93 | CC(=O)Nc1ccc(OC[C@@H](O)CNC(C)C)cc1 | inactive and 3.16 µM (active) | 
94 | COCC(=O)N1CCC2(CCN(Cc3ccncc3)CC2)CC1 | 6.31 µM (active) | 
95 | C=CCSc1nc2ccccc2n1C(=O)/C=C/c1cc(OC)c(OC)c(OC)c1 |  | -18.1% (inactive)
96 | CC1(C)OC(=O)C(=CNCC(O)c2ccccc2)C(=O)O1 (stereo unspecified) |  | 19.5% (inactive)
97 | O=C(Cc1ccccc1)Nc1nc(=O)c2ccccc2s1 |  | -7.22% (inactive)
98 | COc1cccc(-c2noc(Cn3nc(C)c([N+](=O)[O-])c3C)n2)c1 |  | -13.8% (inactive)
99 | Cc1cccc(CNc2ncncc2-c2ccccc2C(F)(F)F)c1 | 12.6 µM (active) | 
100 | CCC(C)C1NC(=S)N(C2CCCCC2)C1=O (stereo unspecified) |  | 11.4% (inactive)
101 | CCOc1nc(NCCc2ccc(OC)c(OC)c2)nc(NC(C)(C)CO)n1 |  | -10.7% (inactive)
102 | COc1cccc(CN2CCN(Cc3cc(OC)c(OC)cc3[N+](=O)[O-])CC2)c1 | 0.224 µM (active) | 
103 | COCCn1c(=O)c(-c2cn(C)c3ccccc23)nc2cncnc21 |  | -5.12% (inactive)
104 | CCN1CCN(C(=O)C2c3cc(OC)c(OC)cc3C(=O)N3CCc4ccccc4C23)CC1 (stereo unspecified) |  | 6.87% (inactive)
105 | Cc1cccc[n+]1CC(=O)Nc1ccc([N+](=O)[O-])cc1Cl |  | -9.2% (inactive)
106 | COc1ccccc1-c1cncnc1NCc1cccc(C)c1 | 20 µM (active) | 
